Data reported in PMC12820563, “FoxP3 forms a head-to-head dimer in vivo and stabilizes its multimerization on adjacent microsatellites”.
Over roughly 16,000 sequences, “rpm ratio (pull-down/input)” has its median near 0.5; the highest 2% begin near 5.5. The sample holds the highest values, similar sequences and a random draw of the others, so the mix is not that of the screen.

The sequences below were run against T1, MBP-FoxP3dN (Mus musculus, UniProt Q99JB6 188-423) (assay: PD-seq (MBP pull-down with sequencing); 20 mM Tris-HCl pH 7.5, 100 mM NaCl, 1.5 mM MgCl2, 0.4 uM protein, 0.1 uM dsDNA library, 30 min, room temperature, amylose pull-down; high values mean tight binding). Conditions: protein: recombinant; tags: His6-MBP; chain copies: 2; dsDNA, one strand shown.
T1 sequence: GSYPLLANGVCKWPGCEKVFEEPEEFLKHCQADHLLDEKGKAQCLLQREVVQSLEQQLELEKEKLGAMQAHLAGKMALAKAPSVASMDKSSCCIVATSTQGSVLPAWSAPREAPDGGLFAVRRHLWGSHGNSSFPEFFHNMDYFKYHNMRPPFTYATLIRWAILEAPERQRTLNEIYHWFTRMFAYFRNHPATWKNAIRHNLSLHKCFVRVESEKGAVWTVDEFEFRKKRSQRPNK
Procedure, shortened: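 Mouse FoxP3 or FoxP1 fragment lacking the N-terminus, His6-MBP-tagged and expressed in E. coli, was incubated at 0.4 µM with 0.1 µM Klenow-filled degenerate double-stranded DNA library for 30 min at room temperature in Tris pH 7.5 buffer with NaCl and MgCl2. Complexes captured on amylose resin were washed three times and their DNA sequenced on Illumina. Binding is reads-per-million enrichment of pull-down over input, replicates pooled.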
“GATGATTGTTCTCCCAGCTGATGAATTCCACCTATCGAGTAAACAAATTTTCCTAATCTTTCTGTTCAAGCGCCATCTAC” was tested, and the binding signal was 0.432 RPM ratio (pull-down/input). “GATGATTGTTCTCCCAGCTGATGAATTTAGCCCGTCGAGTAAACAAATTTTCCTAATCTTTCTGTTCAAGCGCCATCTAC” was tested, and the binding signal was 1.59 RPM ratio (pull-down/input). In the case of “GATGATTGTTCTCCCAGCTGATGAATTCCTCCGTTCGAGTAAACAAATTTTCCTAATCTTTCTGTTCAAGCGCCATCTAC”, the binding signal is reported as 0.255 RPM ratio (pull-down/input). In the case of “GATGATTGTTCTCCCAGCTGATGAATTCAATTGATCGAGTAAACAAATTTTCCTAATCTTTCTGTTCAAGCGCCATCTAC”, the binding signal is reported as 1.07 RPM ratio (pull-down/input). With “GATGATTGTTCTCCCAGCTGATGAATTAGACCAGTCGAGTAAACAAATTTTCCTAATCTTTCTGTTCAAGCGCCATCTAC” the binding signal was 0.233 RPM ratio (pull-down/input). “GATGATTGTTCTCCCAGCTGATGAATTGGAACCGTCGAGTAAACAAATTTTCCTAATCTTTCTGTTCAAGCGCCATCTAC” was tested, and the binding signal was 0.224 RPM ratio (pull-down/input). With “GATGATTGTTCTCCCAGCTGATGAATTTATTATGTCGAGTAAACAAATTTTCCTAATCTTTCTGTTCAAGCGCCATCTAC” the binding signal was 5.83 RPM ratio (pull-down/input). In the case of “GATGATTGTTCTCCCAGCTGATGAATTAGCTGGCTCGAGTAAACAAATTTTCCTAATCTTTCTGTTCAAGCGCCATCTAC”, the binding signal is reported as 0.476 RPM ratio (pull-down/input). In the case of “GATGATTGTTCTCCCAGCTGATGAATTTGTCTATTCGAGTAAACAAATTTTCCTAATCTTTCTGTTCAAGCGCCATCTAC”, the binding signal is reported as 5.7 RPM ratio (pull-down/input). In the case of “GATGATTGTTCTCCCAGCTGATGAATTCCCCGCATCGAGTAAACAAATTTTCCTAATCTTTCTGTTCAAGCGCCATCTAC”, the binding signal is reported as 0.735 RPM ratio (pull-down/input). With “GATGATTGTTCTCCCAGCTGATGAATTTGTGTTGTCGAGTAAACAAATTTTCCTAATCTTTCTGTTCAAGCGCCATCTAC” the binding signal was 6.27 RPM ratio (pull-down/input). “GATGATTGTTCTCCCAGCTGATGAATTTGTAAAATCGAGTAAACAAATTTTCCTAATCTTTCTGTTCAAGCGCCATCTAC” was tested, and the binding signal was 0.357 RPM ratio (pull-down/input). For “GATGATTGTTCTCCCAGCTGATGAATTCCGACTCTCGAGTAAACAAATTTTCCTAATCTTTCTGTTCAAGCGCCATCTAC”, the binding signal was 2.16 RPM ratio (pull-down/input). “GATGATTGTTCTCCCAGCTGATGAATTGTGCCACTCGAGTAAACAAATTTTCCTAATCTTTCTGTTCAAGCGCCATCTAC” was tested, and the binding signal was 6.84 RPM ratio (pull-down/input). With “GATGATTGTTCTCCCAGCTGATGAATTAAACGCATCGAGTAAACAAATTTTCCTAATCTTTCTGTTCAAGCGCCATCTAC” the binding signal was 1.19 RPM ratio (pull-down/input). With “GATGATTGTTCTCCCAGCTGATGAATTAATAGAGTCGAGTAAACAAATTTTCCTAATCTTTCTGTTCAAGCGCCATCTAC” the binding signal was 0.294 RPM ratio (pull-down/input). In the case of “GATGATTGTTCTCCCAGCTGATGAATTTGTTAGGTCGAGTAAACAAATTTTCCTAATCTTTCTGTTCAAGCGCCATCTAC”, the binding signal is reported as 5.73 RPM ratio (pull-down/input). “GATGATTGTTCTCCCAGCTGATGAATTTTTTGCGTCGAGTAAACAAATTTTCCTAATCTTTCTGTTCAAGCGCCATCTAC” was tested, and the binding signal was 0.525 RPM ratio (pull-down/input). In the case of “GATGATTGTTCTCCCAGCTGATGAATTAGAAGGATCGAGTAAACAAATTTTCCTAATCTTTCTGTTCAAGCGCCATCTAC”, the binding signal is reported as 0.225 RPM ratio (pull-down/input). For “GATGATTGTTCTCCCAGCTGATGAATTATCTGTATCGAGTAAACAAATTTTCCTAATCTTTCTGTTCAAGCGCCATCTAC”, the binding signal was 0.545 RPM ratio (pull-down/input). For “GATGATTGTTCTCCCAGCTGATGAATTTGGTGTATCGAGTAAACAAATTTTCCTAATCTTTCTGTTCAAGCGCCATCTAC”, the binding signal was 3.25 RPM ratio (pull-down/input). “GATGATTGTTCTCCCAGCTGATGAATTCAGGCGATCGAGTAAACAAATTTTCCTAATCTTTCTGTTCAAGCGCCATCTAC” was tested, and the binding signal was 0.508 RPM ratio (pull-down/input). In the case of “GATGATTGTTCTCCCAGCTGATGAATTGGCATCCTCGAGTAAACAAATTTTCCTAATCTTTCTGTTCAAGCGCCATCTAC”, the binding signal is reported as 4.28 RPM ratio (pull-down/input). With “GATGATTGTTCTCCCAGCTGATGAATTGTGGTTTTCGAGTAAACAAATTTTCCTAATCTTTCTGTTCAAGCGCCATCTAC” the binding signal was 2.03 RPM ratio (pull-down/input). “GATGATTGTTCTCCCAGCTGATGAATTCTAAGTGTCGAGTAAACAAATTTTCCTAATCTTTCTGTTCAAGCGCCATCTAC” was tested, and the binding signal was 0.48 RPM ratio (pull-down/input). For “GATGATTGTTCTCCCAGCTGATGAATTTGCTGTGTCGAGTAAACAAATTTTCCTAATCTTTCTGTTCAAGCGCCATCTAC”, the binding signal was 6.29 RPM ratio (pull-down/input). For “GATGATTGTTCTCCCAGCTGATGAATTCAGCTGTTCGAGTAAACAAATTTTCCTAATCTTTCTGTTCAAGCGCCATCTAC”, the binding signal was 1.19 RPM ratio (pull-down/input). With “GATGATTGTTCTCCCAGCTGATGAATTGTCTATTTCGAGTAAACAAATTTTCCTAATCTTTCTGTTCAAGCGCCATCTAC” the binding signal was 1.18 RPM ratio (pull-down/input). “GATGATTGTTCTCCCAGCTGATGAATTTCCTGTGTCGAGTAAACAAATTTTCCTAATCTTTCTGTTCAAGCGCCATCTAC” was tested, and the binding signal was 0.352 RPM ratio (pull-down/input). For “GATGATTGTTCTCCCAGCTGATGAATTGCGCTCATCGAGTAAACAAATTTTCCTAATCTTTCTGTTCAAGCGCCATCTAC”, the binding signal was 1.24 RPM ratio (pull-down/input). In the case of “GATGATTGTTCTCCCAGCTGATGAATTTGCTGCTTCGAGTAAACAAATTTTCCTAATCTTTCTGTTCAAGCGCCATCTAC”, the binding signal is reported as 3.05 RPM ratio (pull-down/input). For “GATGATTGTTCTCCCAGCTGATGAATTTCCCTTCTCGAGTAAACAAATTTTCCTAATCTTTCTGTTCAAGCGCCATCTAC”, the binding signal was 0.295 RPM ratio (pull-down/input). For “GATGATTGTTCTCCCAGCTGATGAATTGTATATTTCGAGTAAACAAATTTTCCTAATCTTTCTGTTCAAGCGCCATCTAC”, the binding signal was 3.17 RPM ratio (pull-down/input). For “GATGATTGTTCTCCCAGCTGATGAATTGATCAAGTCGAGTAAACAAATTTTCCTAATCTTTCTGTTCAAGCGCCATCTAC”, the binding signal was 0.245 RPM ratio (pull-down/input). In the case of “GATGATTGTTCTCCCAGCTGATGAATTTTTTATCTCGAGTAAACAAATTTTCCTAATCTTTCTGTTCAAGCGCCATCTAC”, the binding signal is reported as 0.243 RPM ratio (pull-down/input). With “GATGATTGTTCTCCCAGCTGATGAATTATATATATCGAGTAAACAAATTTTCCTAATCTTTCTGTTCAAGCGCCATCTAC” the binding signal was 1.27 RPM ratio (pull-down/input). In the case of “GATGATTGTTCTCCCAGCTGATGAATTACCAGGCTCGAGTAAACAAATTTTCCTAATCTTTCTGTTCAAGCGCCATCTAC”, the binding signal is reported as 0.357 RPM ratio (pull-down/input). For “GATGATTGTTCTCCCAGCTGATGAATTCTGCATGTCGAGTAAACAAATTTTCCTAATCTTTCTGTTCAAGCGCCATCTAC”, the binding signal was 5.95 RPM ratio (pull-down/input). For “GATGATTGTTCTCCCAGCTGATGAATTCCCTGTTTCGAGTAAACAAATTTTCCTAATCTTTCTGTTCAAGCGCCATCTAC”, the binding signal was 0.346 RPM ratio (pull-down/input). “GATGATTGTTCTCCCAGCTGATGAATTACTTGTTTCGAGTAAACAAATTTTCCTAATCTTTCTGTTCAAGCGCCATCTAC” was tested, and the binding signal was 0.804 RPM ratio (pull-down/input).
